The values below come from PubChem BioAssay (NCATS).

Calls of active or inactive are those of the source. A call without a number means that no potency is given here. Calls follow the shape of the dose curve; as a rule, active = well fitted activation curve with a large enough effect; inconclusive = small, poorly fitted or top-dose-only effect; inactive = flat fitted curve, though single readings scatter.
Potency is read from the fitted curve at half-maximal effect.

A short description of the test: Confirmation and Secondary Assay for Modulators of Hemoglobin Beta Chain Splicing at IVS2 705 locus (AID 930). The settings on record: HeLa EGFP-705 splicing reporter, GFP fluorescence, 48 h; series mostly up to 46.1 µM. The source says: NIH Chemical Genomics Center [NCGC] NIH Molecular Libraries Screening Centers Network [MLSCN] MLSCN Grant: 1 X01 MH080684-01 PI Name: Dr. Ryszard Kole NCGC Assay Overview: Modulation of Alternative Splicing as Therapy Abnormal splicing is associated with a number of diseases, including cancer and genetic diseases such as cystic fibrosis, muscular dystrophy and beta-thalassemia. Alteration of disease associated splicing patterns provides a promising target for treatment. […] Mutations in the second intron of the b-globin gene at positions 654 or 705 are clinically relevant and cause mis-splicing which results in an out of frame gene product. […] EGFP-705 HeLa Cells as screen system. HeLa cell lines were stably transfected with a construct in which the EGFP (enhanced green fluorescent protein) cDNA was interrupted by the second intron of the beta-globin gene (IVS2-705). The ISV2 intron contains mutations which cause mis-splicing of EGFP and premature termination of EGFP which results in a nonfluorescent protein product. […] Expression of the transgene was driven by the CMV promoter. We concluded that a low molecular weight compound, which restored correct splicing of intron 2 would also generate functional EGFP protein, resulting in a fluorescent signal. Thus, the HeLa cells that express the EGFP-705 construct can be used for validation of splice site specificity of compounds identified in primary screening of the ISV2 654 construct.
NCGC Assay Protocol Summary: Confirmatory Screening. Freshly thawed HeLa EGFP-705 cells were seeded in 5 ul of optimem media (Invitrogen) containing 2 % fetal calf serum (Hyclone) and 1x penicillin/streptomycin (Invitrogen) at a concentration of 500 cells per well in 1536-well plates. Cells were incubated overnight at 37C in 5% CO2. The next day, cells were treated with DMSO, 500 nM antisense ISV2 654 PNA control oligo, or library compound and allowed to grow at 37C in 5% CO2 for 2 days. The PNA oligo blocked the mutation site in the intron and allowed proper (wild type) splicing to occur, resulting in full length EGFP expression and also allowed for optimization of the assay parameters. Plates were read in the Acumen Explorer (TTP Labtech) using 488 nm laser excitation and 500-520 nm emission PMT filter in a 1 x 8 uM capture mode. Fluorescnet objects ranging in size from 5 to 250 uM were measured and the total peak GFP intensity for each well was used for data analysis. Keywords: Thalassemia, beta-thalassemia, beta-globin, EGFP, ISV2 654, ISV2 705, SSO, PNA, antisense, splicing, MLSMR, MLSCN, NIH Roadmap, qHTS, NCGC
Consider `NS(=O)(=O)c1cc2c(cc1C(F)(F)F)NC(Cc1ccccc1)NS2(=O)=O` (stereo not given), for which the Potency entry is “inactive”.

For `Cc1cc(CC(=O)O)n(C)c1C(=O)c1ccc(Cl)cc1`, the Potency entry is “inactive”.

Regarding `O=c1cc[nH]c(=S)[nH]1`, the Potency entry was “inactive”.

On to `C=Cc1c(C)c2cc3[nH]c(cc4nc(cc5nc(cc1[nH]2)C(C)=C5CCC(=O)O)C(CCC(=O)O)=C4C)c(C)c3C=C`, for which the Potency entry is “inactive”.

In the case of `CCN(CC)CCNC(=O)c1cc(Cl)c(N)cc1OC`, the Potency result was “inactive”.

Turning to `CC(C)(C(=O)O)c1ccc(C(O)CCCN2CCC(C(O)(c3ccccc3)c3ccccc3)CC2)cc1` (stereo not given), the Potency entry is “inactive”.

In the case of `CC1=C(CC(=O)O)c2cc(F)ccc2/C1=C\c1ccc(S(C)=O)cc1` (stereo not given), the Potency entry was “inactive”.

As to `CN(C)CCN(Cc1ccccc1)c1ccccn1`, the Potency result is “inactive”.

Consider `NS(=O)(=O)c1cc2c(cc1Cl)NC(CSCc1ccccc1)=NS2(=O)=O`, for which the Potency entry is “inactive”.

Take `CCN(CC)C(C)CN1c2ccccc2Sc2ccccc21` (stereo not given): the Potency result was “inactive”.

Turning to `O=C1c2c(O)cccc2Cc2cccc(O)c21`, the Potency entry was “inactive”.

Regarding `O=C1NS(=O)(=O)c2ccccc21`, the Potency entry was “inactive”.

As to `CN(C)CCC=C1c2ccccc2CCc2ccccc21`, the Potency result is “inactive”.

For the compound `CNCC(O)c1ccc(O)c(O)c1` (stereo not given), the Potency entry is “inactive”.

`CCN(CC)CCCC(C)Nc1c2ccc(Cl)cc2nc2ccc(OC)cc12` (stereo not given): the Potency is 7.94 µM (active).

With `CCN(CC)CCOC(=O)C1(C2CCCCC2)CCCCC1`, the Potency entry is “inactive”.

For `OCCN1CCN(CCCN2c3ccccc3Sc3ccc(Cl)cc32)CC1`, the Potency result is “inactive”.

For `c1ccc(CN(CC2=NCCN2)c2ccccc2)cc1`, the Potency result was “inactive”.

As to `COC(=O)C1=C(C)NC(C)=C(C(=O)OC)C1c1ccccc1[N+](=O)[O-]`, the Potency result was “inactive”.

Turning to `CCCCCCCCCCCCCCCCCCOCC(O)CO` (stereo not given), the Potency entry was “inactive”.

As to `Cc1cc(N)c2ccccc2[n+]1CCCCCCCCCC[n+]1c(C)cc(N)c2ccccc21`, the Potency result is “inactive”.

Consider `O=C(O)c1ccccc1O`, for which the Potency result was “inactive”.

`O=C(CCCN1CCN(c2ccccn2)CC1)c1ccc(F)cc1`: the Potency entry is “inactive”.

For the compound `CC(CN(C)C)CN1c2ccccc2CCc2ccccc21` (stereo not given), the Potency entry was “inactive”.

For the compound `CC1(C)OC(=O)NC1=O`, the Potency entry was “inactive”.

`NCC(=O)CCC(=O)O`: the Potency entry was “inactive”.

As to `CC(CN1c2ccccc2Sc2ccccc21)N(C)C` (stereo not given), the Potency result is “inactive”.

`NC(=O)N/N=C/c1ccc([N+](=O)[O-])o1`: the Potency entry was “inactive”.

For `CCCCN(CCCC)CCCOC(=O)c1ccc(N)cc1`, the Potency entry was “inactive”.

For the compound `CSc1ccc2c(c1)N(CCC1CCCCN1C)c1ccccc1S2` (stereo not given), the Potency result is “inactive”.

For the compound `CN1CCOC(c2ccccc2)c2ccccc2C1` (stereo not given), the Potency entry was “inactive”.

Regarding `CN(C)CCOC(C)(c1ccccc1)c1ccccn1` (stereo not given), the Potency entry is “inactive”.

`CC(COc1ccccc1)NC(C)C(O)c1ccc(O)cc1` (stereo not given): the Potency result is “inactive”.

In the case of `NC(=O)NC(=O)Cc1ccccc1`, the Potency result is “inactive”.

In the case of `CSc1ccc2c(c1)C(N1CCN(C)CC1)Cc1ccccc1S2` (stereo not given), the Potency entry was “inactive”.

On to `CN(C)CCCN1c2ccccc2Sc2ccc(Cl)cc21`, for which the Potency entry was “inactive”.

With `CN(C)CC[C@@H](c1ccc(Cl)cc1)c1ccccn1`, the Potency entry is “inactive”.

As to `Cn1cc[nH]c1=S`, the Potency result was “inactive”.

As for `COc1ccc(Cl)cc1C(=O)NCCc1ccc(S(=O)(=O)NC(=O)NC2CCCCC2)cc1`, the Potency result is “inactive”.

Consider `O=C(Oc1ccccc1C(=O)O)c1ccccc1O`, for which the Potency entry is “inactive”.
